Source: PMC5540273 (PLoS ONE, 2017)

Columns and labels:
Details in all cases: concentration: 1 μM,replicates: in singlicate; n = 1
PIP5K1A = test system: PIP5K1A
PIP5K1C = test system: PIP5K1C
PIP5K2B = test system: PIP5K2B
PIP5K2C = test system: T1, PIP5K2C
T1 construct: gene PIP4K2C

PKAC-alpha = test system: T2, PKAC-alpha
T2 construct: gene PRKACA

PKAC-beta = test system: T3, PKAC-beta
T3 construct: gene PRKACB

PKMYT1 = test system: PKMYT1
PKN1 = test system: PKN1
PKN2 = test system: PKN2
PLK1 = test system: PLK1
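Note: KINOMEscan kinase panel screen.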

SMILES | %Inh (PIP5K1A) [%] | %Inh (PIP5K1C) [%] | %Inh (PIP5K2B) [%] | %Inh (PIP5K2C) [%] | %Inh (PKAC-alpha) [%] | %Inh (PKAC-beta) [%] | %Inh (PKMYT1) [%] | %Inh (PKN1) [%] | %Inh (PKN2) [%] | %Inh (PLK1) [%]
Cc1ccc2c(-c3ccnc(Nc4ccc(C(F)(F)F)cc4)n3)cnn2n1 [GW819776] | 15 | 0 | 0 | 82 | 14 | 20 | 0 | 0 | 0 | 25
COc1cc2nccc(Nc3ccc(Oc4ccccc4)cc3)c2cc1OC.Cl [GI261656] | 10 | 56 | 46 | 31 | 0 | 0 | 0 | 0 | 0 | 0
OCCn1cc(-c2cnc3nnn(Cc4ccc5ncccc5c4)c3n2)cn1 | 1 | 3 | 0 | 0 | 0 | 0 | 0 | 0 | 0 | 0
C[C@@H]1CNc2c(sc3ccc4nc(-c5ccc(O)cc5)ccc4c23)C(=O)N1 | 3 | 18 | 78 | 13 | 4 | 5 | 2 | 0 | 16 | 0
Cl.c1ccc(Oc2ccc(Nc3ccnc4cc(-c5ccc(CN6CCNCC6)o5)ccc34)cc2)nc1 [GW567142] | 0 | 34 | 0 | 23 | 0 | 0 | 0 | 10 | 0 | 22
Cn1ccc2ncnc(Oc3ccc(NC(=O)Nc4ccnc(C(F)(F)F)c4)c(Cl)c3)c21 | 13 | 0 | 15 | 0 | 0 | 0 | 3 | 0 | 0 | 0
COc1cc(Nc2nccc(N3CCC(NC(=O)c4cccc(C#N)c4)C3)n2)cc(OC)c1OC (centres unmarked) [GSK1379751] | 0 | 47 | 0 | 94.5 | 0 | 0 | 0 | 0 | 0 | 0
C[C@@H](Oc1cc(-n2cnc3cc(-c4ccncc4)ccc32)sc1C(N)=O)c1ccccc1Cl [GSK479719] | 0 | 58 | 21 | 29 | 0 | 0 | 0 | 15 | 44 | 
CCNCC(Cc1ccccc1)NC(=O)c1cc(Br)c(-c2ccnc3[nH]ccc23)s1.Cl.Cl (centres unmarked) [GSK1383280] | 55 | 38 | 16 | 36 | 99.4 | 99.3 | 0 | 39 | 58 | 0
CC(=O)c1c(-c2ccncc2)[nH]c(-c2ccncc2)c1C [GW493036] | 50 | 91.1 | 19 | 16 | 0 | 47 | 0 | 16 | 0 | 18
C[C@@H]1CNc2c(sc3ccc4nc(-c5ccncc5)ccc4c23)C(=O)N1 | 30 | 11 | 0 | 0 | 0 | 27 | 7 | 7 | 15 | 0
Cc1cccc2c(-c3ccncc3)c(-c3ccc(F)cc3)nn12.Cl [GW461487] | 13 | 35 | 10 | 0 | 0 | 0 | 9 | 0 | 0 | 0
CC(=O)Nc1ccc(-c2cc3ncnc(SCC(=O)O)c3s2)cc1 | 0 | 70 | 0 | 46 | 0 | 0 | 25 | 12 | 5 | 0
COc1ccc(Nc2nccc(N3CCC(NC(=O)c4cccc(C#N)c4)C3)n2)cc1 (centres unmarked) [GSK1379730] | 4 | 35 | 0 | 23 | 12 | 9 | 0 | 37 | 0 | 0
C[C@@H](Oc1cc(-n2cnc3cc(-c4cnn(C)c4)ccc32)sc1C(N)=O)c1ccccc1Cl [GSK580432] | 0 | 38 | 37 | 3 | 2 | 0 | 15 | 0 | 72 | 
CC(C)c1nc(-c2cccc(NS(=O)(=O)c3ccccc3)c2)c(-c2ccnc(Nc3ccc4c(c3)CN(C)CC4)n2)s1 [GSK1649598] | 0 | 0 | 20 | 65 | 0 | 0 | 0 | 43 | 0 | 0
Cn1ccc2ncnc(Oc3ccc(NC(=O)Nc4cncc(C(F)(F)F)c4)c(Cl)c3)c21 | 29 | 20 | 6 | 0 | 0 | 0 | 6 | 0 | 0 | 0

SMILES | %Inh (PIP5K1A) [%] | %Inh (PIP5K1C) [%] | %Inh (PIP5K2B) [%] | %Inh (PIP5K2C) [%] | %Inh (PKAC-alpha) [%] | %Inh (PKAC-beta) [%] | %Inh (PKMYT1) [%] | %Inh (PKN1) [%] | %Inh (PKN2) [%] | %Inh (PLK1) [%]
Cn1cc(-c2cccc3c(N)c(C(N)=O)nnc23)cn1 | 0 | 5 | 0 | 7 | 0 | 16 | 9 | 0 | 23 | 14
O=C1NCCc2[nH]c(-c3ccncc3)cc21 | 2 | 12 | 4 | 0 | 34 | 32 | 4 | 77 | 80 | 
Cl.Cl.NC[C@H](CC1CCCCC1)NC(=O)c1ccc(-c2ccnc3[nH]ccc23)s1 [GSK1581428] | 47 | 41 | 75 | 25 | 99.7 | 99.9 | 0 | 52 | 99 | 2
Cc1ccc(CC(=O)N2CCc3cc(-c4cn(C)c5ncnc(N)c45)ccc32)cc1 [GSK2634758] | 33 | 57 | 32 | 17 | 0 | 0 | 4 | 0 | 16 | 7
Cc1ccc(C(=O)Nc2ccc(Oc3ccc4nc(NC(=O)C5CC5)cn4c3)c(F)c2)c(=O)n1-c1ccccc1 | 26 | 44 | 34 | 77 | 0 | 26 | 0 | 0 | 0 | 2
CCn1c(-c2nonc2N)nc2cncc(Br)c21 [SB-738004] | 54 | 53 | 28 | 38 | 11 | 0 | 6 | 0 | 4 | 18
O=C(NCC1CC1)c1ccc(-c2cc(C(=O)NC3CC3)ccc2F)cc1 [GW810445] | 54 | 0 | 0 | 22 | 7 | 0 | 0 | 0 | 0 | 6
C[C@@H](Oc1cc(-n2cnc3ccc(-c4ccncc4)cc32)sc1C(N)=O)c1ccccc1Cl [GSK483724] | 0 | 85 | 13 | 81 | 13 | 5 | 0 | 17 | 10 | 
COc1cc2ncn(-c3cc(OCC4CCCCC4)c(C(N)=O)s3)c2cc1OC [GSK204559] | 0 | 61 | 12 | 11 | 9 | 0 | 2 | 24 | 0 | 
NC(=O)c1ccc(-c2cc3ncnc(SCC(=O)O)c3s2)cc1 | 0 | 93 | 6 | 72 | 0 | 0 | 0 | 0 | 4 | 0
O=C(Nc1ccc(Oc2ccc3nc(NC(=O)C4CC4)cn3n2)c(F)c1)c1cccn(-c2ccccc2)c1=O | 1 | 22 | 22 | 76 | 0 | 56 | 0 | 0 | 48 | 0
CCN1CCN(CCCC(=O)Nc2n[nH]c3nc(-c4ccc(O)cc4)c(Br)cc23)CC1 [SB-731579] | 12 | 30 | 0 | 24 | 0 | 0 | 0 | 0 | 6 | 0
O=C(Nc1cccc(C(F)(F)F)c1)c1cccc(Oc2ccc3nccn3n2)c1 | 0 | 17 | 14 | 10 | 17 | 7 | 9 | 81 | 0 | 50
COC(=O)Nc1nc2cc(Oc3ccc(NC(=O)Nc4cc(C(F)(F)F)ccc4Cl)cc3)ccc2[nH]1.Cl [GW697465] | 56 | 63 | 15 | 53 | 0 | 0 | 0 | 0 | 0 | 0
C[C@@H]1CCN(C(=O)N2CCCC2)C[C@@H]1N(C)c1ncnc2[nH]ccc12 | 8 | 0 | 0 | 0 | 0 | 0 | 0 | 86 | 48 | 0
COc1cccc(OC)c1C(=O)Nc1cccc(-c2nn3ccccc3c2-c2ccnc(Nc3cccc(F)c3)n2)c1 [GSK361065] | 0 | 0 | 0 | 0 | 23 | 0 | 5 | 0 | 13 | 0
Cn1ccc2ncnc(Oc3ccc(NC(=O)Nc4cccc(C(F)(F)F)c4)c(F)c3)c21 | 0 | 17 | 0 | 0 | 0 | 34 | 2 | 0 | 16 | 0
